Source: PubChem
Sampled rows, rich in hits. Any-hit rate of the full collection: about 1.9%.
bovine MsrA act – bovine methionine sulfoxide reductase A activation | purified bovine MsrA, absorbance read-out | activation, % at 10.6 µM | 360,000 compounds, 0.3% hits | AID 602163; in the data active = activation above about 7.5%;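 also: 0% = vehicle and 100% = reference activator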
MsrA inh – inhibits bovine methionine sulfoxide reductase A; purified bovine MsrA, absorbance read-out; inhibition, % at 15.5 µM; 360,000 compounds, 0.75% hits; AID 651718; in the data active = inhibition above about 4.5%;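 also: 0% = vehicle wells with enzyme and 100% = reference inhibitor wells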
PLC-beta3 inh – inhibitors of human phospholipase C beta3; Q01970; Purified PLC-beta3, fluorogenic substrate, fluorescence; inhibition, % at 12.2 µM; 370,000 compounds, 0.18% hits; in the data active = inhibition above about 11%;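 also: 0% = median of compound wells on plate and 100% = full blocker control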
PLC-gamma1 inh – inhibitors of human phospholipase C gamma1. P19174. purified PLC-gamma1, fluorogenic substrate, fluorescence. inhibition, % at 12.2 µM. 370,000 compounds, 0.84% hits. AID 720700; in the data active = inhibition above about 9.5%
* hit, by the source's call; · = no result given.

SMILES	bovine MsrA act	MsrA inh	PLC-beta3 inh	PLC-gamma1 inh
CC(=O)N1CCN(C(=O)c2cccc(S(=O)(=O)N3CCN(c4ccccc4)CC3)c2)CC1	-2.7	-0.8	1.9	4.4
Cc1nn(CCC#N)c(NC(=O)c2ccc(Cl)cc2Cl)c1P(=O)(Nc1ccc([N+](=O)[O-])cc1)N1CCOCC1 (stereo unspecified)	-9.4	4.7*	3.7	3.6
COc1cccc(CC(=O)NCC2CCN(C(=O)C(=O)c3cccs3)CC2)c1	·	0.9	8.0	-2.2
O=C(O)c1cc(N2N=C(C(F)(F)F)/C(=C/C=C/c3ccco3)C2=O)ccc1Cl	-6.6	1.1	1.1	62.7*
COc1ccccc1S(=O)(=O)N(C)C[C@@H]1OCc2cn(nn2)CCCC(=O)N([C@H](C)CO)C[C@H]1C	-1.4	-0.6	-6.4	1.5
CCCc1ccc(C2C3=C(CC(C)(C)CC3=O)NC3=C2C(=O)c2ccccc23)cc1 (stereo unspecified)	-1.2	0.3	5.7	10.3*
Cn1cc(-c2csc(C(C)(O)c3cccc(F)c3)n2)cn1 (stereo unspecified)	1.4	-0.8	-2.7	10.1*
CC(C)NC(=O)CN1C(=O)c2ccccc2S1(=O)=O	-8.0	-0.8	2.9	-4.9
Cc1csc(N=Nc2ccc(N(C)C)cc2)[n+]1[O-]	-3.0	0.2	9.7	11.2*
CCN(CC)CCCN1C(=O)C(O)=C(C(=O)c2cc3cccc(OC)c3o2)C1c1ccncc1 (stereo unspecified)	-3.8	4.8*	-6.2	-4.2
Cc1nccn1S(=O)(=O)c1ccc(Br)cc1Br	-0.3	5.5*	-0.6	4.1
CCOc1ccc(NC(=O)/C=C/c2ccccc2)c([N+](=O)[O-])c1	-8.3	-0.4	0.9	0.4
CC(C)(C)c1cc(NC(=O)Nc2ccccc2)no1	8.2*	-0.6	0.1	2.0
CS(=O)(=O)c1nc([N+](=O)[O-])nn1CCCc1ccccc1	0.2	·	·	·
Clc1ccc(CN2CCC(Cc3ccccc3)CC2)cc1	-9.0	1.2	5.9	10.8*
COC(=O)c1ccc(NCc2c(O)ccc(O)c2Br)cc1Cl	-6.1	1.4	1.8	9.8*
O=S1(=O)CC2c3ccccc3CCN2CN1Cc1ccccc1 (stereo unspecified)	·	·	3.8	0.8
C[C@H]1C(c2ccccc2F)O[C@]2(C[C@H](O)c3ccccc3O2)C[C@@H]1O (stereo partly specified)	·	·	2.3	1.7
O=C(CSc1nnc(-c2cccnc2)n1-c1ccc(Cl)cc1)Nc1cccc2ccccc12	·	·	-0.6	0.5
CS(=O)(=O)c1ccc2nc(NC(=O)c3cccs3)sc2c1	-6.4	6.8*	-47.3	-37.9
CN1[C@@H](Cc2ccccc2)COc2cc(F)ccc2S1(=O)=O	·	·	-6.3	4.5
Brc1ccc2nc(-c3ccc(CN4CCC(c5nc6ccccc6[nH]5)CC4)cc3)c(-c3ccccc3)nc2c1	·	1.9	-8.9	-8.6
Nc1[nH]c(C(=O)c2ccc(Br)cc2)c(-c2ccc(Br)cc2)c1C(=O)NCc1cccc2ccccc12	·	0.8	-5.1	-0.3
COc1cc(NCCCC(C)N)c2ncccc2c1 (stereo unspecified)	12.4*	-0.8	-29.8	-14.7
Cc1ccc(C(=O)N2CCC[C@@H]2C(=O)N2CCC[C@H]2C(=O)NCc2ccccc2)cc1C	·	-0.6	2.5	-3.6
SMILES	bovine MsrA act	MsrA inh	PLC-beta3 inh	PLC-gamma1 inh
O=C(Sc1n[nH]c(=O)[nH]c1=O)c1ccccc1	10.2*	0.8	1.1	-2.0
O=S1(=O)CC(N2CCN(CCO)CC2)CN1C1CCCCC1 (stereo unspecified)	-1.5	0.1	5.6	3.9
CCC(=O)N1c2ccccc2NC2=C(C(=O)CC(c3ccco3)C2)C1c1ccco1 (stereo unspecified)	-4.5	4.6*	-94.1	-77.3
COc1ccccc1NC(=O)Nc1nc(C(N)CCc2ccccc2)cs1 (stereo unspecified)	-5.7	0.9	10.2	11.4*
CN1CCN(C2=C(NS(=O)(=O)c3ccccc3)C(=O)c3ccccc3C2=O)CC1	15.4*	·	·	·
Cc1nn(C(C)C(=O)O)c(C)c1[N+](=O)[O-] (stereo unspecified)	-1.5	0.6	3.7	1.0
CC(C)CC(=O)N1CCN(c2ccc([N+](=O)[O-])c(NCc3ccccc3)c2)CC1	-1.2	1.9	8.3	12.9*
NS(=O)(=O)c1cc(C(=O)OCC(=O)Nc2ccc(Cl)cc2[N+](=O)[O-])ccc1Cl	-12.2	-0.3	0.4	3.2
CCc1cccc2c(C(=O)COC(=O)c3ccc([N+](=O)[O-])s3)c[nH]c12	-0.2	1.5	1.4	2.7
CCOC(=O)[C@]12CCCC=C1N(CCCOC)C(=O)[C@@H]2CC(=O)NCC1CCCCC1	·	·	-2.7	-1.6
C#CC1(NC(=S)Nc2cccc(OC)c2)CCCCC1	-1.8	0.4	8.8	10.9*
COc1ccc(C2SCC(=O)N2c2ccc(OC)cc2)cc1 (stereo unspecified)	-7.9	0.9	-5.0	0.2
Cc1ccccc1C(=O)Nc1ccc(C(=O)N/N=C/c2ccc(O)c(Br)c2)cc1	-4.4	4.6*	-252.4	-248.7
CCCCC1CCC(C(=O)N(CCOC)c2c(N)n(CC(C)C)c(=O)[nH]c2=O)CC1 (stereo unspecified)	-2.0	0.1	1.9	14.5*
NC(=O)COc1c(-c2ccco2)oc2ccccc2c1=O	-8.3	4.6*	-96.2	-58.1
CC(=O)c1ccc(N2CCN(C(=O)c3ccc4c(=O)n(-c5ccccc5)c(=O)[nH]c4c3)CC2)cc1	-8.6	4.6*	-6.2	-6.4
CN(C)S(=O)(=O)c1ccc(/C(O)=C2/C(=O)C(=O)N(CCN3CCCCC3)C2c2cccnc2)cc1 (stereo unspecified)	-1.1	4.9*	1.4	7.5
c1ccc(-c2nc(-c3cccs3)[nH]c2-c2ccccc2)cc1	-1.0	1.6	-112.3	-75.2
O=C1CC(c2ccc3c(c2)OCO3)C2=C(CCCC2=O)N1 (stereo unspecified)	-3.9	0.1	3.0	10.3*
CCOC(=O)c1cc(-c2ccc(/C=N\n3cnnc3)o2)ccc1Cl	-5.9	5.6*	-13.3	-9.8
CC(=O)Oc1ccc(/C=C2/C(=O)N(c3ccccc3)N=C2C)cc1	-1.1	0.4	1.5	30.8*
Cc1ccccc1C(=O)N[C@@H](Cc1cccnc1)C(=O)N1CCC[C@H]1C(=O)NC1CCCC1	·	0.7	1.7	-1.3
CCC(C)NC(=O)C1CCN(S(=O)(=O)c2ccc3c(c2)CC(C)N3C(C)=O)CC1 (stereo unspecified)	0.9	0.6	4.5	0.1
COc1ccc(N(CC(C)C)S(=O)(=O)c2nnc(NC(=O)c3ccco3)s2)cc1	-7.5	5.3*	-10.1	-5.1
Cc1ccccc1OCC(O)CNC1CCC(NCC(O)COc2ccccc2C)CC1 (stereo unspecified)	-1.4	-1.9	7.0	15.5*
SMILES	bovine MsrA act	MsrA inh	PLC-beta3 inh	PLC-gamma1 inh
CCOC(=O)[C@]12CCCC=C1N(Cc1ccc(OC)cc1)C(=O)[C@@H]2CC(=O)NCc1cccc(C(F)(F)F)c1	·	·	3.2	-0.6
CC(CC(=O)Nc1ccc2c(c1)c(=O)n(C)n2Cc1ccc(F)cc1)c1ccccc1 (stereo unspecified)	-0.5	1.2	-414.2	-309.7
CC(=O)NC(CC(=O)NCCN1C(=O)S/C(=C\c2ccccc2)C1=O)c1ccccc1 (stereo unspecified)	-9.1	4.6*	-7.1	0.7
Cn1nc([N+](=O)[O-])nc1S(C)(=O)=O	1.9	-0.9	3.2	47.3*
O=C(Nc1ccc(C(=O)O)cc1)/C(=C\C=C\c1ccccc1)NC(=O)c1ccccc1Cl	-6.9	5.8*	-10.5	-1.8
COc1ccc(-c2ccc(CCC(=O)O)n2CC(=O)Nc2cccc(OC)c2)cc1	-1.7	4.7*	-54.0	-50.9
Cc1ccc(CC(=S)N2CCOCC2)cc1	-1.2	-0.5	3.4	4.0
